Some test systems named below: SK-MEL-2 melanoma; EKVX NSCLC; SN12C renal; UO-31 renal; TK-10 renal; ACHN renal; CAKI-1 renal; A498 renal; CCRF-CEM leukemia; MOLT-4 leukemia; SR leukemia; RPMI-8226 leukemia; OVCAR-8 ovarian; OVCAR-5 ovarian; OVCAR-4 ovarian; SK-OV-3 ovarian; IGROV1 ovarian; OVCAR-3 ovarian; HS 578T breast; NCI/ADR-RES ovarian.
Assay in all cases: NCI-60 one-dose screen, 48 h (100 = growth as untreated, 0 = no growth, -100 = all killed)
Conditions in all cases: 10 µM unless noted

About 83,000 compounds went through this panel and 20% of them were active in at least one assay; those are over-represented in the sample as a whole.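 Negative percent growth values reflect cell death: -40 means 40% of the cells present at the start died, and -100 means all died.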 Values without a mark were called inactive. Activity calls are given as the source filed them. How the source made its calls: active means growth percent below 10; inactive means the rest.

Regarding `CCOC(=O)c1c(C)nc2c(c1N)/C(=C/c1ccc(OC)cc1)C(=O)N2Cc1ccccc1`, the growth in the assay with SK-MEL-2 melanoma is 64.6%; in the assay on EKVX NSCLC it was 75.6%; in the assay with SN12C renal, 57.4%; in the assay with UO-31 renal, 56.6%; in the assay on TK-10 renal, 97.2%; in the assay with ACHN renal it was 71.1%. Moreover, the growth in the assay on CAKI-1 renal was 78.6%; in the assay on A498 renal, 74.4%; in the assay with CCRF-CEM leukemia it was 48.9%; in the assay with MOLT-4 leukemia, 15.9%; in the assay with SR leukemia, 22.1%; with RPMI-8226 leukemia, 5.58% (active). Moreover, the growth in the assay with OVCAR-8 ovarian was 50.4%; in the assay on OVCAR-5 ovarian, 126%; in the assay on OVCAR-4 ovarian it was 51.5%; with SK-OV-3 ovarian it was 90.5%; in the assay on IGROV1 ovarian, 73.3%; in the assay on OVCAR-3 ovarian, 41.7%. The growth in the assay with HS 578T breast is 69.5%; with NCI/ADR-RES ovarian it was 52.4%.

Regarding `CC1=C(CCC(C)NCc2ccc(OCCCN3CCCCC3)cc2)C(C)(C)CCC1` (stereo not given), the growth is -82.1% (active) with SK-MEL-2 melanoma; -39.1% (active) in the assay on EKVX NSCLC; -60.7% (active) in the assay with SN12C renal; -95.5% (active) in the assay on UO-31 renal; -94.3% (active) in the assay on TK-10 renal; -83.6% (active) in the assay with ACHN renal. Also, the growth in the assay on CAKI-1 renal is -55.7% (active); with A498 renal, -71.5% (active); in the assay with CCRF-CEM leukemia, -39.6% (active); in the assay with MOLT-4 leukemia it was -41.7% (active); in the assay on SR leukemia, -43.4% (active); in the assay with RPMI-8226 leukemia, -39.6% (active). Further, the growth in the assay on OVCAR-8 ovarian was -45.4% (active); in the assay on OVCAR-5 ovarian it was -49.8% (active); with OVCAR-4 ovarian, -4.46% (active); with SK-OV-3 ovarian, -74.1% (active); with IGROV1 ovarian it was -36.6% (active); in the assay with OVCAR-3 ovarian, -70.4% (active). Moreover, the values for the growth in the assay on HS 578T breast and in the assay with NCI/ADR-RES ovarian were -52.9% (active) and -40.5% (active), respectively.

Take `CN(C)CCN1C(=O)c2cccc3c(/C=C/CN4C(=O)c5cccc6cccc(c56)C4=O)ccc(c23)C1=O`: the growth was 104% in the assay with SK-MEL-2 melanoma; 109% in the assay on EKVX NSCLC; 79.9% in the assay on SN12C renal; 72% in the assay with UO-31 renal; 121% in the assay with TK-10 renal; 72.7% with ACHN renal. Moreover, the growth with CAKI-1 renal is 91%; in the assay on A498 renal, 81.4%; in the assay on CCRF-CEM leukemia, -44.1% (active); in the assay with MOLT-4 leukemia it was 34.3%; in the assay on SR leukemia, -16.4% (active); in the assay on RPMI-8226 leukemia it was -31.4% (active). For the same molecule, the growth in the assay with OVCAR-8 ovarian is -43.5% (active); in the assay on OVCAR-5 ovarian it was -69% (active); with OVCAR-4 ovarian, -5.6% (active); in the assay with SK-OV-3 ovarian it was 109%; in the assay with IGROV1 ovarian, 89.4%; with OVCAR-3 ovarian it was 114%. Further, the growth in the assay on HS 578T breast is 82.6%; with NCI/ADR-RES ovarian, 24%.

As for `COc1ccccc1C(=O)Nc1cccc(NC(=O)c2ccoc2C)c1`, the growth in the assay with SK-MEL-2 melanoma was 10.3%; in the assay with EKVX NSCLC, 71%; in the assay on SN12C renal it was 43.3%; in the assay on UO-31 renal, 49.6%; in the assay on TK-10 renal, 44.7%; with ACHN renal, 52.1%. Moreover, the growth in the assay with CAKI-1 renal is 40.6%; in the assay with A498 renal, 47.1%; in the assay with CCRF-CEM leukemia it was 10.9%; in the assay on MOLT-4 leukemia, 25%; in the assay with SR leukemia, 15.5%; in the assay with RPMI-8226 leukemia it was 20.7%. Also, the growth was 40.4% in the assay on OVCAR-8 ovarian; 85.3% in the assay on OVCAR-5 ovarian; 77.7% in the assay on OVCAR-4 ovarian; 66.1% with SK-OV-3 ovarian; 41.6% with IGROV1 ovarian; 15% in the assay on OVCAR-3 ovarian. Besides, the growth is 40.2% with HS 578T breast and 9.85% (active) with NCI/ADR-RES ovarian.

With `COc1ccc(C2=CN3CC=CC3CC2=O)cc1` (stereo not given), the growth with SK-MEL-2 melanoma was 96.2%; in the assay on EKVX NSCLC, 87.3%; with SN12C renal it was 109%; with UO-31 renal, 103%; in the assay on TK-10 renal it was 82.5%; in the assay on ACHN renal, 102%. The growth in the assay with CAKI-1 renal is 95.8%; in the assay on A498 renal, 111%; in the assay on CCRF-CEM leukemia it was 106%; in the assay with MOLT-4 leukemia, 96%; in the assay on SR leukemia it was 94.4%; in the assay on RPMI-8226 leukemia, 104%. In addition, the growth is 103% in the assay on OVCAR-8 ovarian; 110% in the assay with OVCAR-5 ovarian; 98.9% with OVCAR-4 ovarian; 102% in the assay with SK-OV-3 ovarian; 104% in the assay on IGROV1 ovarian; 102% with OVCAR-3 ovarian. Further, the growth in the assay with HS 578T breast was 104%; in the assay with NCI/ADR-RES ovarian it was 103%.

Consider `Cc1ccc(-c2csc(NC(=O)c3ccccc3CN3C(=O)c4ccccc4C3=O)n2)cc1`, for which the growth in the assay on SK-MEL-2 melanoma was 97.3%; in the assay with EKVX NSCLC it was 93.6%; in the assay with SN12C renal it was 94.5%; with UO-31 renal, 85.9%; with TK-10 renal, 94.4%; in the assay with ACHN renal, 108%. Also, the growth with CAKI-1 renal was 86.6%; in the assay on A498 renal, 99.8%; in the assay on CCRF-CEM leukemia it was 102%; with MOLT-4 leukemia it was 93.4%; in the assay with SR leukemia it was 103%; in the assay on RPMI-8226 leukemia it was 94.8%. Besides, the growth with OVCAR-8 ovarian was 93.5%; in the assay with OVCAR-5 ovarian, 90.8%; with OVCAR-4 ovarian, 111%; in the assay on SK-OV-3 ovarian, 97.5%; in the assay on IGROV1 ovarian it was 96.5%; in the assay with OVCAR-3 ovarian, 103%. Further, the growth in the assay on HS 578T breast was 98.8%; in the assay with NCI/ADR-RES ovarian, 82.3%.

Turning to `N#Cc1ccc(O)c(C2=NCC(Cc3ccccc3)O2)c1` (stereo not given), the growth was 38.8% in the assay on SK-MEL-2 melanoma; 45% with EKVX NSCLC; 51.9% with SN12C renal; 22% in the assay on UO-31 renal; 51.4% in the assay on TK-10 renal; 38.6% with ACHN renal. Besides, the growth with CAKI-1 renal was 12.9%; in the assay with A498 renal, 84.9%; in the assay with CCRF-CEM leukemia it was 33.6%; with MOLT-4 leukemia, 46.6%; in the assay with SR leukemia, 60.8%; in the assay with RPMI-8226 leukemia, 55.3%. In addition, the growth in the assay on OVCAR-8 ovarian was 37%; in the assay with OVCAR-5 ovarian, 79.7%; with OVCAR-4 ovarian, 22.3%; in the assay with SK-OV-3 ovarian, 50.9%; in the assay with IGROV1 ovarian it was 43.2%; in the assay with OVCAR-3 ovarian, 16.1%. In addition, the growth is 90.7% in the assay on HS 578T breast and 0.317% (active) in the assay with NCI/ADR-RES ovarian.
